Where “and” joins values, the source holds several entries; their conditions need not be identical. Equal values may be shown once. This is part of a sample that, as a whole, favours compounds with a hit. Of some 83,000 tested, about 20% had one in any assay.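 Growth was measured after 48 h exposure to one concentration of compound in 96-well plates. Values under 10 count as active.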 Calls of active or inactive are those of the source. Where a SMILES comes first, the peptide text is derived from it. [ ]: non-standard residue; d: D form. ξ: configuration not given here. ξV = CC(C)C(N)C(=O)O
Key:
Assay in all cases: NCI-60 one-dose screen, 48 h (100 = growth as untreated, 0 = no growth, -100 = all killed)
[1] = tested on: UACC-62 melanoma
[2] = tested on: DU-145 prostate; conditions: 10 µM unless noted
[3] = tested on: K-562 leukemia; conditions: 10 µM
[4] = tested on: MALME-3M melanoma; conditions: 10 µM
[5] = tested on: MDA-MB-231 breast; conditions: 10 µM
[6] = tested on: RXF 393 renal; conditions: 10 µM unless noted
[7] = tested on: SF-268 CNS; conditions: 10 µM
[8] = tested on: SF-295 CNS; conditions: 10 µM
[9] = tested on: SF-539 CNS; conditions: 10 µM
[10] = tested on: UACC-257 melanoma; conditions: 10 µM
[11] = tested on: HCT-15 colon; conditions: 10 µM
[12] = tested on: HT29 colon; conditions: 10 µM
[13] = tested on: SNB-75 CNS; conditions: 10 µM
[14] = tested on: SNB-19 CNS; conditions: 10 µM
[15] = tested on: U251 CNS; conditions: 10 µM unless noted
[16] = tested on: PC-3 prostate; conditions: 10 µM
[17] = tested on: SK-MEL-5 melanoma; conditions: 10 µM unless noted
[18] = tested on: LOX IMVI melanoma; conditions: 10 µM unless noted
[19] = tested on: SK-MEL-28 melanoma; conditions: 10 µM
[20] = tested on: M14 melanoma; conditions: 10 µM

CC(C)C1=C(O)C2=C(C(=O)C1=O)C1(C)CCCC(C)(C)C1CC2O (stereo not given)
growth ([1]; 100 µM): -73.2% (active) and -96.5% (active)

CCN1/C(=C/C=C/C=C/c2sc3ccccc3[n+]2CC)Sc2ccccc21
growth [2]: -17.2% (active)
growth [3]: -46.4% (active)
growth [4]: -32.8% (active)
growth [5]: 8.54% (active)
growth [6]: -64.4% (active)
growth [7]: -75.4% (active)
growth [8]: -23.8% (active)
growth [9]: -57% (active)
growth [10]: -57.7% (active)
growth [11]: -20.9% (active)
growth [12]: -66.1% (active)
growth [13]: -45.6% (active)
growth [14]: -5.19% (active)
growth [15]: -6.94% (active)
growth [16]: 7.09% (active)
growth [17]: -95.4% (active)
growth ([1]; 10 µM): -74.6% (active)
growth [18]: -57.5% (active)
growth [19]: -56.6% (active)

CN1CCN(CCCN2c3ccccc3Sc3ccc(C(F)(F)F)cc32)CC1
growth [2]: 70.4% (inactive)
growth [3]: -11.9% (active)
growth [4]: -10.5% (active)
growth [5]: 52.7% (inactive)
growth [6]: 37% (inactive)
growth [7]: 63.5% (inactive)
growth [8]: 42.9% (inactive)
growth [10]: -59.5% (active)
growth [11]: 29.3% (inactive)
growth [12]: 5.41% (active)
growth [13]: 52.5% (inactive)
growth [14]: 73.8% (inactive)
growth [15]: 27.9% (inactive)
growth [16]: 39.8% (inactive)
growth [17]: 24.5% (inactive)
growth [18]: 15.3% (inactive)

CCO/C=C1\SC(=S)N(c2cccc(O)c2)C1=O
growth [2]: 109% (inactive)
growth [3]: 89.9% (inactive)
growth [4]: 88.2% (inactive)
growth [5]: 102% (inactive)
growth [6]: 102% (inactive)
growth [7]: 103% (inactive)
growth [8]: 99.5% (inactive)
growth [9]: 102% (inactive)
growth [20]: 105% (inactive)
growth [11]: 104% (inactive)
growth [12]: 98.5% (inactive)
growth [13]: 74.7% (inactive)
growth [14]: 96.3% (inactive)
growth [15]: 102% (inactive)
growth [16]: 98% (inactive)
growth [17]: 99.4% (inactive)
growth ([1]; 10 µM): 103% (inactive)
growth [18]: 103% (inactive)

Cc1nc(N=C(N)N)nc2ccc3ccccc3c12
growth [2]: 5.58% (active)
growth [3]: -4.93% (active)
growth [4]: -37.8% (active)
growth [5]: -0.868% (active)
growth [6]: 4.87% (active)
growth [7]: -25.4% (active)
growth [8]: 1.84% (active)
growth [9]: 4.58% (active)
growth [10]: -9.97% (active)
growth [11]: 71.8% (inactive)
growth [12]: 1.55% (active)
growth [13]: -10.3% (active)
growth [14]: -11.5% (active)
growth [15]: -17% (active)
growth [16]: -19.2% (active)
growth [17]: 2.88% (active)
growth ([1]; 10 µM): -20.9% (active)
growth [18]: 2.45% (active)
growth [19]: -0.847% (active)

O=C1C=CC(=CC=C2C=CN(CCCCCCCCCCCO)C=C2)C=C1
growth [2]: 44.3% (inactive)
growth [3]: 24.7% (inactive)
growth [4]: 41.6% (inactive)
growth [6]: 69.2% (inactive)
growth [8]: 45.3% (inactive)
growth [9]: 41.4% (inactive)
growth [10]: 4% (active)
growth [11]: 89.8% (inactive)
growth [12]: 22.5% (inactive)
growth [13]: 53.4% (inactive)
growth [15]: 25% (inactive)
growth [16]: 17.5% (inactive)
growth [17]: -54.3% (active)
growth ([1]; 10 µM): 29.6% (inactive)
growth [18]: 18.8% (inactive)

NC(=O)SCC(=O)NNc1ccccc1
growth [2]: 99.6% (inactive)
growth [3]: 101% (inactive)
growth [5]: 89.2% (inactive)
growth [6]: 112% (inactive)
growth [7]: 92.8% (inactive)
growth [8]: 94.6% (inactive)
growth [9]: 103% (inactive)
growth [10]: 91.6% (inactive)
growth [11]: 89.2% (inactive)
growth [12]: 103% (inactive)
growth [13]: 92.5% (inactive)
growth [14]: 108% (inactive)
growth [15]: 87.8% (inactive)
growth [16]: 85.7% (inactive)
growth [17]: 103% (inactive)
growth ([1]; 10 µM): 70.9% (inactive)
growth [18]: 67.1% (inactive)

N=S(c1ccccc1[N+](=O)[O-])c1ccccc1[N+](=O)[O-]
growth [2]: 80.4% (inactive)
growth [3]: 1.79% (active)
growth [4]: 74.5% (inactive)
growth [5]: 91.4% (inactive)
growth [6]: 79% (inactive)
growth [7]: 90.2% (inactive)
growth [8]: 99.5% (inactive)
growth [9]: 39.2% (inactive)
growth [10]: 89.7% (inactive)
growth [11]: -49.6% (active)
growth [12]: -32.7% (active)
growth [14]: 108% (inactive)
growth [15]: 84.5% (inactive)
growth [16]: 89.4% (inactive)
growth [17]: 50.3% (inactive)
growth ([1]; 10 µM): 67.9% (inactive)
growth [18]: 3.28% (active)

C[n+]1c2cc(N)ccc2cc2ccc(N)cc21
growth [4]: -62% (active) and -11.9% (active) and -51.7% (active)
growth [5]: 14.5% (inactive) [middle of 4 runs]
growth [6]: -34.2% (active) and 5.66% (active) and -8.06% (active)
growth [9]: 10.8% (inactive) and 19.8% (inactive) and -3.57% (active)
growth [11]: 19.6% (inactive) [middle of 4 runs]
growth [12]: 4.57% (active) [middle of 4 runs]
growth [15]: 1.21% (active) [middle of 4 runs]
growth ([1]; 10 µM): -30.5% (active) and -37% (active) and -78.6% (active)
growth [18]: 1.35% (active) [middle of 4 runs]

OC(CN1CCCC2CCCCC21)c1cc2ccccc2c2ccccc12 (stereo not given)
growth [2]: 40.3% (inactive)
growth [3]: -14.4% (active)
growth [4]: 17.7% (inactive)
growth [5]: -11.2% (active)
growth [7]: 45.7% (inactive)
growth [8]: -3.44% (active)
growth [9]: 27.8% (inactive)
growth [10]: 22.7% (inactive)
growth [11]: 22.5% (inactive)
growth [12]: 1.91% (active)
growth [13]: 12.5% (inactive)
growth [14]: 43.6% (inactive)
growth [15]: 28.2% (inactive)
growth [16]: 38.5% (inactive)
growth [17]: -84.6% (active)
growth [18]: -19.9% (active)

NNc1c2ccccc2nc2ccccc12
growth [2]: 66% (inactive)
growth [3]: 49.2% (inactive)
growth [4]: 62.5% (inactive)
growth [5]: 65.2% (inactive)
growth [6]: 72.8% (inactive)
growth [7]: 50.1% (inactive)
growth [9]: 42.8% (inactive)
growth [10]: 34.9% (inactive)
growth [11]: 35.1% (inactive)
growth [12]: 34.5% (inactive)
growth [13]: 55% (inactive)
growth [14]: 56.9% (inactive)
growth [15]: 48% (inactive)
growth [16]: 50.7% (inactive)
growth [17]: 22% (inactive)
growth ([1]; 10 µM): 45.2% (inactive)
growth [18]: 58.7% (inactive)
growth [19]: 76.7% (inactive)

COc1c(O)cc2oc3cc(O)c(CC=C(C)C)c(O)c3c(=O)c2c1CC=C(C)C
growth [2]: 62% (inactive)
growth [3]: 26.7% (inactive)
growth [4]: 87.4% (inactive)
growth [5]: 40.2% (inactive)
growth [6]: 83% (inactive)
growth [7]: 57.9% (inactive)
growth [8]: 56.2% (inactive)
growth [9]: 89% (inactive)
growth [11]: 24.1% (inactive)
growth [12]: 27.6% (inactive)
growth [13]: 82.7% (inactive)
growth [14]: 96.4% (inactive)
growth [15]: 47.9% (inactive)
growth [16]: 41.1% (inactive)
growth [17]: 90% (inactive)
growth [18]: 0.237% (active)

Cc1cc(O)c(C(C)C)cc1Cl
growth [2]: 101% (inactive)
growth [3]: 96.8% (inactive)
growth [4]: 109% (inactive)
growth [5]: 104% (inactive)
growth [6]: 120% (inactive)
growth [7]: 99.3% (inactive)
growth [8]: 100% (inactive)
growth [9]: 105% (inactive)
growth [11]: 106% (inactive)
growth [12]: 103% (inactive)
growth [13]: 93.2% (inactive)
growth [14]: 103% (inactive)
growth [15]: 101% (inactive)
growth [16]: 101% (inactive)
growth [17]: 103% (inactive)
growth ([1]; 10 µM): 103% (inactive)
growth [18]: 98.3% (inactive)

CC(C)C(NC(=O)CN)C(=O)O (stereo not given) (H-Gly-[ξV]-OH)
growth [2]: 107% (inactive) and 110% (inactive)
growth [3]: 92.9% (inactive) and 104% (inactive)
growth [4]: 101% (inactive) and 99.8% (inactive)
growth [5]: 106% (inactive)
growth [6]: 104% (inactive) and 108% (inactive)
growth [7]: 104% (inactive) and 101% (inactive)
growth [8]: 97.4% (inactive) and 101% (inactive)
growth [9]: 103% (inactive) and 106% (inactive)
growth [10]: 110% (inactive) and 101% (inactive)
growth [11]: 109% (inactive) and 106% (inactive)
growth [12]: 101% (inactive) and 100% (inactive)
growth [13]: 104% (inactive) and 84.7% (inactive)
growth [14]: 106% (inactive)
growth [15]: 102% (inactive) and 98.9% (inactive)
growth [16]: 92.6% (inactive) and 88.6% (inactive)
growth [17]: 104% (inactive) and 102% (inactive)
growth ([1]; 10 µM): 104% (inactive) and 94.5% (inactive)
growth [18]: 101% (inactive) and 102% (inactive)

CCCCCCCCCCCCSC(=NC)NC
growth [2]: 41.3% (inactive) and 75.6% (inactive)
growth [3]: 3.08% (active) and 2.7% (active)
growth [4]: 40% (inactive) and 72.8% (inactive)
growth [5]: -28.3% (active) and 40.4% (inactive)
growth [6]: 40.9% (inactive) and 70.6% (inactive)
growth [7]: 40.9% (inactive) and 74.9% (inactive)
growth [8]: 4.6% (active) and 65% (inactive)
growth [9]: 29.3% (inactive) and 55.4% (inactive)
growth [10]: 66.4% (inactive) and 98.2% (inactive)
growth [11]: -25.5% (active) and -28.8% (active)
growth [12]: 0.0905% (active) and 2.56% (active)
growth [13]: 74.8% (inactive) and 82.3% (inactive)
growth [14]: 42.6% (inactive) and 91.6% (inactive)
growth [15]: 8.04% (active) and 34.5% (inactive)
growth [16]: 42% (inactive) and 67.3% (inactive)
growth [17]: -5.79% (active) and 69.5% (inactive)
growth ([1]; 10 µM): -58.4% (active) and 61.4% (inactive)
growth [18]: -39.5% (active) and 26.8% (inactive)
growth [19]: 26.8% (inactive) and 68.5% (inactive)

Source: PubChem BioAssay (NCI)
